Compound activity from PubChem BioAssay.
This is a sample that favours compounds with a hit; in the whole collection about 2.9% have one here.
ATXN2 expr inh = Primary qHTS for Inhibitors of ATXN expression; HEK-293 ATXN2-luciferase reporter, luminescence, 24 h; Potency, µM (doses to about 57 µM), without a hit: top-dose activity change, negative = inhibition, hits mostly inhibitors; 0.72% of 360,000 active; AID 1745845, 2022; also: % is scaled to controls: 0 for no effect and ±100 for the full control effect; nearly all actives have a fitted effect of over 55% in size
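ATXN2-luciferase reporter cells (luciferase flanked by upstream and downstream ATXN2 gene portions) were treated 24 h at 37 °C with compounds at up to 57 uM. SteadyGlo luminescence gave expression; GF-AFC fluorescence gave viability.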
Nrf2 inh = Nrf2 qHTS screen for inhibitors. A549 ARE-Fluc reporter, luciferase luminescence, 18-24 h. Potency, µM (top dose mostly 46 µM), for inactives: at the highest dose activity change, negative = inhibition, most hits filed as inhibitors. 2.1% of 360,000 active; also: % is scaled to controls: 0 for no effect and ±100 for the full control effect; nearly all actives have a fitted effect of over 60% in size
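A549 ARE_Fluc cells (5000/well, 5% FBS OPTI-MEM) pre-incubated 2 h, then treated with compounds 18-24 h at 37C/5% CO2 in concentration-response. CellTiter-Fluor viability read first; BugLite luciferase luminescence after 15 min at room temperature gives Nrf2 activity.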
A549 tox = Nrf2 qHTS screen for inhibitors: counterscreen for cytotoxicity. Potency, µM (top dose mostly 46 µM), inactives show at the top dose activity change, negative = cytotoxicity, usual class: inhibitors. 0.16% of 390,000 active. A549 ARE-Fluc cells, CellTiter-Fluor viability, 18-24 h. AID 504648, 2011; also: % is scaled to controls: 0 for no effect and ±100 for the full control effect
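Cytotoxicity counterscreen: CellTiter-Fluor fluorescence was measured in A549 ARE_Fluc cells after 18-24 h of compound exposure in a concentration series. The subsequent BugLite luminescent read reports ARE-luciferase activity.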
Nrf2 activator = qHTS of Nrf2 Activators; AREc32 ARE-luciferase reporter (MCF7-derived line), luminescence, 24 h; Potency, µM (top dose mostly 46.1 µM), inactives show at the highest dose activation, hits mostly activators; 0.31% of 410,000 active; AID 624171, 2012; also: % of control where 0% means no effect; nearly all actives have a fitted effect of over 65% in size
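AREc32 cells carrying an ARE-driven firefly luciferase, 1000 cells/well in OPTI-MEM with 5% FBS, dosed after overnight attachment and incubated 24 hr at 37 deg C. Steady-Glo luminescence read after 30 min at RT.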
S2 tox = Viability Counterscreen for Primary qHTS for Inhibitors of ATXN expression; S2 cells (HEK-293 line with an ATXN2-luciferase reporter) viability, CellTiter-Fluor protease fluorescence, 24 h; Potency, µM (top dose mostly 56.7 µM), most hits filed as cytotoxic; 0.49% of 400,000 active; also: nearly all actives have a fitted effect of over 40% in size
Numbers without * were called inactive; i = inactive; ? = inconclusive; nt = no result shown; [ ] = dose if it differs, or a comment. Calls follow the shape of the dose curve; as a rule, active = well fitted curve in the direction sought with a large enough effect; inconclusive = small, poorly fitted or top-dose-only effect, or another doubt; inactive = no such curve, though single readings can be large; an effect the other way counts as inactive or inconclusive. Potency is read from the fitted curve at half-maximal effect.

SMILES	ATXN2 expr inh	Nrf2 inh	A549 tox	Nrf2 activator	S2 tox
Cc1ccc(C(=O)C=CC=Cc2ccccc2)cc1	nt	nt	nt	23%	i
CCCCNC(=O)C[C@@H]1C[C@@]2(C(=O)OC)CCCCC=C2N(Cc2ccc(Cl)cc2Cl)C1=O	?	nt	nt	4%	32µM*
COc1ccc(CCCc2nnc(SCC(=O)Nc3ccc(Cl)cc3)o2)cc1	?	21µM*	0%	5%	i
CC1CCN(CC2C(=O)O[C@@H]3C[C@@]4(C)CCC[C@H](C)C4=C[C@H]23)CC(C)(C)C1 (stereo partly drawn)	?	-9%	0%	8.9µM*	?
CC1(C)SC(=S)N(/N=C/c2ccc(O)cc2)C1N(O)C(=O)Nc1ccc([N+](=O)[O-])cc1 (stereo not drawn)	-31%	16µM*	?	10%	?
COCCSc1ccccc1C(=O)N1CCN(c2ccccc2)CC1	nt	-8%	-7%	-1%	i
O=C(Nc1ccc(S(=O)(=O)Nc2cnc3ccccc3n2)cc1)c1ccc(Cl)cc1Cl	-6%	?	-1%	2%	i
Fc1ccc2c(c1)/C(=N/Nc1ccccn1)CCS2	7%	8%	0%	11µM*	i
Cn1nnnc1Sc1ncnc2scc(-c3ccc(Cl)cc3)c12	14µM*	?	?	-2%	11µM*
Cc1nc2sc(C(c3ccc(Br)cc3)N3CC(C)OC(C)C3)c(O)n2n1 (stereo not drawn)	-14%	-6%	3%	3%	i
CCN(C(C)=O)c1cnc(C=NNC(N)=S)c2ccccc12	?	8.2µM*	?	2%	i
COc1cc(Br)c(/C=C/c2ccc3cccc(O)c3n2)cc1OC	nt	-22%	-3%	13%	nt
CCCCOc1ccc(/C=N/NC(=O)c2nnn(-c3nonc3N)c2C)cc1	nt	?	2%	0%	i
COc1cc(NC2CCCCC2O)c2nc(-c3ccc(Cl)cc3)ccc2c1 (stereo not drawn)	27%	?	9.2µM*	-3%	i
C=CCN1C2=NCCCN2c2ccccc21	4%	-5%	0%	0%	i
COc1cc(SC)ccc1C(=O)Nc1ccccn1	-22%	?	-10%	13µM*	i
COc1cc(NS(=O)(=O)c2ccc(OC)c(C)c2C)c(OC)cc1Cl	?	21µM*	-13%	0%	i
CS(=O)(=O)N1CCC(Oc2cccc(C(=O)NCCCC3CCCC3)c2)CC1	?	26µM*	-12%	0%	i
O=C(Cn1nc(C(F)(F)F)c2c1CCC2)Nc1ccc(Cl)cc1	?	?	4%	-1%	?
O=C(C1CCCN(S(=O)(=O)c2ccc(Br)s2)C1)N1CCN(c2ccccc2)CC1 (stereo not drawn)	-39%	16µM*	-16%	0%	?
Cc1ccoc1C(=O)Nc1ccc(CC(=O)O)cc1	?	1µM*	-8%	-2%	i
CC(C)CC1C(=O)N(Cc2cn(CCC3OCCCO3)nn2)CCS(=O)(=O)N1Cc1ccc(-c2ccc(Cl)c(Cl)c2)cc1 (stereo not drawn)	?	nt	nt	-3%	32µM*
CCN1CCc2c(sc(N)c2C(N)=O)C1	-5%	nt	2%	0%	i
CN(C)S(=O)(=O)c1cc(NC(=O)[C@H](Cc2ccccc2)N2C(=O)c3ccccc3C2=O)ccc1Cl	2%	27%	2%	4%	i
O=C(Nc1ccc2oc(-c3ccncc3)nc2c1)c1ccc2c(c1)OCCO2	-27%	?	1%	0%	i
SMILES	ATXN2 expr inh	Nrf2 inh	A549 tox	Nrf2 activator	S2 tox
COc1ccc(NC(=O)CSc2ncc(-c3ccc(F)cc3)n2Cc2ccco2)cc1	-17%	16µM*	-17%	2%	i
Cc1noc(C)c1COc1cccc(C(=O)Nc2ccc(Br)cc2F)c1	-6%	23µM*	?	0%	i
COc1ccc(NC(=O)CN2C(=O)c3cccnc3Sc3ccccc32)cc1OC	3%	26%	-4%	8%	i
C=CS(=O)(=O)N(Cc1ccccc1Br)[C@H](CO)Cc1ccccc1	16µM*	11%	-15%	?	13µM*
COc1ccc(CCNC(=O)CCS(=O)(=O)c2ccc3c(c2)oc(=O)n3C)cc1OC	-1%	18%	-1%	-1%	i
Cc1nc2ccc(Cl)cc2c(-c2ccccc2F)c1CC(=O)O	-5%	-20%	3%	0%	i
COC(=O)c1sccc1NC(=O)Nc1cccc(OC)c1	23%	1%	-4%	22%	i
Cc1c(-c2ccc(Br)cc2)nc2ccccn12	73%	?	6%	4µM*	i
COc1ccc(-c2nn(C)c3sc(C(=O)NCc4ccco4)cc23)cc1OC	-4%	18%	0%	4%	i
COc1ccc(-c2noc(CCC(=O)O)n2)cc1	-8%	-17%	-1%	-1%	i
CCOc1ccc(S(=O)(=O)N2CCN(C(=O)CCOc3ccccc3C)CC2)cc1	2%	16µM*	-16%	0%	i
CCCCNC(=O)C1(O)c2cc(Br)ccc2NC(=O)N1c1cccc(OC)c1 (stereo not drawn)	-16%	8%	-7%	-1%	i
O=C(Nc1nc(-c2ccccc2)cs1)c1ccc2c(=O)n3c(nc2c1)CCCCC3	14µM*	5.8µM*	?	1%	?
Cc1ccc(C(NC(=O)C(C)C)c2cc([N+](=O)[O-])c3cccnc3c2O)cc1 (stereo not drawn)	?	18µM*	?	0%	i
FC(F)(F)c1cccc(-c2nn[nH]n2)c1	4%	-10%	-8%	0%	i
COc1ccc(-c2csc(C(C)(O)c3ccccc3)n2)cn1 (stereo not drawn)	1%	nt	nt	4%	?
CCC(=O)OCCNc1cc(Sc2nc3ccccc3[nH]2)c2nonc2c1[N+](=O)[O-]	28µM*	2%	-19%	-3%	28µM*
COc1ccc(C(=O)Nc2nc3ccccc3s2)c(OC)c1	0.79µM*	7.3µM*	4%	-2%	i
CCCCCCCCN1C(=O)[C@H](CC(=O)N2CCN(C(=O)C3CC3)CC2)C[C@@]2(C(=O)OC)CCCCC=C12	?	nt	nt	7%	?
